The text below walks through data of PubChem BioAssay (NCATS).

Inconclusive results are not listed. Active and inactive are the calls of the source. Unless noted, the call rests on the fitted dose curve; in most records, active means well fitted inhibition curve with a large enough effect; inconclusive means small, poorly fitted or top-dose-only effect; inactive means flat fitted curve, though single readings scatter.

Test [1] can be described thus: qHTS drug screen for cell cycle checkpoint inhibitors in PARPi-resistant BRCA-mutant ovarian cancer cell lines. (AID 1963452; calls by dose curve). Conditions: PEO1/OlaR viability, CellTiter-Glo luminescence, 96 h, stronger effect = lower value. The method in brief: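 PEO1, PEO4 and PEO1/OlaR ovarian cancer cells, 600 per well, exposed 96 h at 37C to a dilution series. Viability read by CellTiter-Glo luminescence, normalized to DMSO and empty wells; activity summarized as Z-AUC.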
For orientation: qHTS replaces the single test concentration by a dilution series.

Test [2] in a line: qHTS profiling for inhibitors of Plasmodium falciparum proliferation (AID 504749). Further: nearly all actives have a fitted effect of over 60% in size. Further: potency means the concentration at half of the fitted maximal effect.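 On activity, negative = inhibition: 0% = DMSO vehicle and full inhibition = artemisinin control.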 To be noted: P. falciparum in erythrocytes, SYBR Green DNA, 72 h. In a few lines:
(§1)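 Infected RBCs, 0.3% parasitemia/2.5% Hct final; cpd 72 h, 37 C, 5% CO2; lysis buffer with saponin/triton/SYBR Green I, o/n RT dark; FI 485/535; norm. to artemisinin (0.29 uM) and DMSO.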

Test [3] deals with 3D7. The test is described as above. To be noted: P. falciparum in erythrocytes, SYBR Green DNA, 72 h; series mostly up to 28.7 µM. The method in brief:
as §1

In test [4] the test system is 7G8. The description is as above. To be noted: P. falciparum in erythrocytes, SYBR Green DNA, 72 h; series mostly up to 28.7 µM. The method in brief: as §1
The test system of test [5] is AA1029. The test is described as above. Conditions: P. falciparum in erythrocytes, SYBR Green DNA, 72 h; series mostly up to 28.7 µM. In a few lines:
as §1

Test [6] deals with AS120. The test is described as above. To be noted: P. falciparum in erythrocytes, SYBR Green DNA, 72 h; series mostly up to 28.7 µM. In a few lines: as §1
The test system of test [7] is ATS189. The test is described as above. Conditions: P. falciparum in erythrocytes, SYBR Green DNA, 72 h; series mostly up to 28.7 µM. In a few lines:
as §1

The test system of test [8] is ATS95. The description is as above. To be noted: P. falciparum in erythrocytes, SYBR Green DNA, 72 h; series mostly up to 28.7 µM. In a few lines: as §1
In test [9] the test system is C2A. The description is as above. Conditions: P. falciparum in erythrocytes, SYBR Green DNA, 72 h; series mostly up to 28.7 µM. The method in brief:
as §1

Test [10] concerns CP185. Described as above. To be noted: P. falciparum in erythrocytes, SYBR Green DNA, 72 h; series mostly up to 28.7 µM. The method in brief: as §1
Test [11] is described as follows: qHTS for identification of novel therapeutic agents for treatment of microphthalmiaassociated transcription factor (MiT) renal cell carcinoma (RCC) (AID 1963991). To be noted: CellTiter-Glo, 48 h, stronger effect = lower value. The method in brief: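 Three TFE3-fusion RCC lines (UOK109, UOK124, UOK145), 500 cells/well in complete medium, were treated with MIPE 4.0 compounds for 48 hours at 37 C. Viability was by CellTiter-Glo luminescence, normalized to DMSO (100%) and empty wells (0%); curves fitted over 11 concentrations.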

[12] abbreviates: measured here: PEO1 parental Z-AUC.
[13] abbreviates: TFE3-RCC UOK109 viability, measured here: UOK109 Z-AUC.
The mark [14] stands for this setting: TFE3-RCC viability, measured here: UOK124 Z-AUC.
Setting [15] is: TFE3-RCC viability, measured here: UOK145 Z-AUC.
Setting [16] is: at 28.7 µM (top of the series), parasite line A.
[17] abbreviates: at 28.7 µM (top of the series), parasite line B.

`COc1cc(NCc2ccc3nc(N)nc(N)c3c2C)cc(OC)c1OC`: the Z-AUC was 0.262 (inactive) in [1], 0.153 in test [1] (setting [12]) and -0.254 in test [1] (measured here: PEO4 Z-AUC). The Potency in test [2] (parasite line A) is 0.0035 µM (active); in test [2] (parasite line B) it was 0.0071 µM (active); in test [3], 0.0063 µM (active); in test [4] it was 79.4 nM (active); in test [5] it was 1 µM (active); in test [6], 1 µM (active). For the same compound, the Potency is 0.282 µM (active) in [7], 0.631 µM (active) in test [8], 0.631 µM (active) in test [9] and 0.562 µM (active) in test [10].

Regarding `COC(=O)Nc1nc2ccc(Sc3ccccc3)cc2[nH]1`, the figures for the Z-AUC in test [1], in test [1] (setting [12]) and in [1] (measured here: PEO4 Z-AUC) were -0.927 (inactive), -0.935 and -0.94, respectively. For the same compound, the activity, negative = inhibition was 5.04% (inactive) in test [2] (at 12.8 µM (top of the series), parasite line A) and -0.246% (inactive) in test [2] (at 12.8 µM (top of the series), parasite line B). Moreover, the Potency result in [3], in test [4], in test [5], in test [6], in test [7] and in test [8] was “inactive” each time. Besides, the Potency result in test [9] and in test [10] was “inactive” in each case.

For the compound `CC(N)C12CC3CC(CC(C3)C1)C2` (stereo not given), the Z-AUC in test [1] was 0.887 (inactive); in test [1] (setting [12]), 0.571; in test [1] (measured here: PEO4 Z-AUC), 0.722. The z-score in test [11] (setting [13]) was 0.00344; in [11] (setting [14]), 0.654; in test [11] (setting [15]), 0.503. Also, the activity, negative = inhibition in test [2] (setting [16]) was 7.36% (inactive); in test [2] (setting [17]), -12% (inactive). Besides, the Potency result in test [9] is “inactive”.

On to `C1CCC(C(CC2CCCCN2)C2CCCCC2)CC1` (stereo not given), for which the Z-AUC in [1] is -0.764 (inactive); in test [1] (setting [12]), -0.095; in [1] (measured here: PEO4 Z-AUC), -0.0366. Also, the Potency is 8.91 µM (active) in [2] (parasite line B); 7.94 µM (active) in test [3]; 1260 nM (active) in test [4]; 11.2 µM (active) in test [5]; 7.94 µM (active) in test [6]; 11.2 µM (active) in test [7]. For the same compound, the Potency in test [8] is 11.2 µM (active); in [9], 11.2 µM (active); in test [10] it was 10 µM (active).

`O=c1oc2c(O)c(O)cc3c(=O)oc4c(O)c(O)cc1c4c23`: the Z-AUC in test [1] was 0.559 (inactive); in test [1] (setting [12]) it was 0.754; in test [1] (measured here: PEO4 Z-AUC) it was 0.513. The z-score in test [11] (setting [13]) is 1.02; in test [11] (setting [14]) it was 0.807; in [11] (setting [15]) it was 0.717. For the same compound, the Potency in test [3] is 1 µM (active); in test [4], 2820 nM (active); in [6] it was 1.41 µM (active). For the same compound, the Potency result in test [5] and in test [10] was “inactive” each time.

For `Nc1nc(N)c2nc(CNc3ccc(C(=O)NC(CCC(=O)O)C(=O)O)cc3)cnc2n1` (stereo not given), the Z-AUC in test [1] is 0.0258 (inactive); in test [1] (setting [12]), 0.192; in [1] (measured here: PEO4 Z-AUC) it was 1.1. Also, the activity, negative = inhibition was 3.54% (inactive) in test [2] (setting [16]) and -5.01% (inactive) in [2] (setting [17]). Moreover, the Potency result in test [3], in test [4], in [5], in test [6], in test [7] and in test [8] was “inactive” in each case. Besides, the Potency result in [9] and in test [10] was “inactive” throughout.

As to `N=C(N)c1ccc(OCCCCCOc2ccc(C(=N)N)cc2)cc1`, the Z-AUC in [1] was 0.0445 (inactive); in test [1] (setting [12]), -0.0701; in [1] (measured here: PEO4 Z-AUC) it was 0.016. Besides, the Potency in test [2] (parasite line A) is 1 µM (active); in test [2] (parasite line B), 2.24 µM (active); in [3], 1.58 µM (active); in [4] it was 199 nM (active); in [5] it was 1 µM (active); in test [6], 0.891 µM (active). The Potency is 1.41 µM (active) in [7], 1.12 µM (active) in test [8], 1.26 µM (active) in [9] and 1.12 µM (active) in test [10].

As for `COc1ccc(-c2ccc3cc(C(=O)O)ccc3c2)cc1C12CC3CC(CC(C3)C1)C2`, the figures for the Z-AUC in [1], in [1] (setting [12]) and in [1] (measured here: PEO4 Z-AUC) were 0.117 (inactive), -0.0792 and -0.489, respectively. Further, the activity, negative = inhibition in test [2] (setting [16]) was 6.34% (inactive); in [2] (setting [17]) it was 6.13% (inactive). Further, the Potency entry in test [3], in test [5], in test [6], in test [7], in test [9] and in [10] was “inactive” throughout.
